The source made the active and inactive calls. Rule for the calls: active = hit-call score of the fitted dose curve at least 0.9, where 1 is the maximum; inactive = score below 0.9.
What was measured:
[1] = read-out: CFLAR gene, CFLAR (gene 8837); experiment: LTEA_HepaRG_CFLAR: Life Technologies and Expression Analysis (LTEA) Assay for CFLAR gene using HepaRG (AID 2283455); settings: mRNA level, 48 h; actives raise or lower the signal
Outline: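 HepaRG cells were plated for 48 h, switched to serum-free induction medium, then exposed in duplicate for 48 h to 8 concentrations (top 100 uM, half-log steps, 0.5% DMSO). CFLAR mRNA was measured by qRT-PCR, normalized to ACTB, GAPDH and POLR2A.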

[2] = read-out: Forkhead box O1 (FOXO1), FOXO1 (gene 2308); experiment: LTEA_HepaRG_FOXO1: Life Technologies and Expression Analysis (LTEA) Assay for Forkhead box O1 (FOXO1) using HepaRG (AID 2283456); settings: mRNA level, 48 h; actives raise or lower the signal
Outline: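 Differentiated human HepaRG cells in serum-free induction medium were exposed in duplicate for 48 h to eight half-log concentrations (top 100 uM, 0.5% DMSO). FOXO1 mRNA was measured by TaqMan qRT-PCR, normalised to ACTB, GAPDH and POLR2A, and fitted bidirectionally against DMSO.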

[3] = read-out: ABC Transporter (ABCB1), ABCB1 (gene 5243); experiment: LTEA_HepaRG_ABCB1: Life Technologies and Expression Analysis (LTEA) Assay for ABC Transporter (ABCB1) using HepaRG (AID 2283460); settings: mRNA level, 48 h; actives raise or lower the signal
Outline: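 Differentiated human HepaRG cells, plated 48 h then switched to serum-free induction medium, were exposed in duplicate to eight half-log concentrations up to 100 uM in 0.5% DMSO for 48 h. ABCB1 mRNA was measured by TaqMan qRT-PCR, normalized to ACTB/GAPDH/POLR2A.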

[4] = read-out: growth arrest and DNA damage 45 (GADD45B), GADD45B (gene 4616); experiment: LTEA_HepaRG_GADD45B: Life Technologies and Expression Analysis (LTEA) Assay for growth arrest and DNA damage 45 (GADD45B) using HepaRG (AID 2283461); settings: mRNA level, 48 h; actives raise or lower the signal
Outline: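 Transcript level quantified by Fluidigm TaqMan qRT-PCR with three housekeeping genes for normalization, analyzed for up- or down-regulation against 0.5% DMSO. HepaRG cultures dosed 48 h at eight half-log concentrations up to 100 uM, duplicates.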

[5] = read-out: ABC Transporter (ABCC3), ABCC3 (gene 8714); experiment: LTEA_HepaRG_ABCC3: Life Technologies and Expression Analysis (LTEA) Assay for ABC Transporter (ABCC3) using HepaRG (AID 2283462); settings: mRNA level, 48 h; actives raise or lower the signal
Outline: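 Transcript level by TaqMan qRT-PCR, normalised to three housekeeping genes, fitted in both directions relative to vehicle. Chemicals tested in duplicate at eight half-log concentrations up to 100 uM for 48 h on HepaRG cells (0.5% DMSO).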

[6] = read-out: ABC Transporter (ABCB11), ABCB11 (gene 8647); experiment: LTEA_HepaRG_ABCB11: Life Technologies and Expression Analysis (LTEA) Assay for ABC Transporter (ABCB11) using HepaRG (AID 2283463); settings: mRNA level, 48 h; actives raise or lower the signal
Outline: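 Differentiated human HepaRG cells were exposed for 48 h in serum-free induction medium to eight half-log concentrations up to 100 uM in 0.5% DMSO. ABCB11 mRNA was quantified by qRT-PCR, normalized to ACTB, GAPDH and POLR2A, and fitted bidirectionally versus DMSO.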

[7] = read-out: ABC Transporter (ABCC2), ABCC2 (gene 1244); experiment: LTEA_HepaRG_ABCC2: Life Technologies and Expression Analysis (LTEA) Assay for ABC Transporter (ABCC2) using HepaRG (AID 2283464); settings: mRNA level, 48 h; actives raise or lower the signal
Outline: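 Endpoint is ABCC2 transcript level from qRT-PCR, normalized to three housekeeping genes and fitted bidirectionally relative to DMSO. Human HepaRG cells received test chemical for 48 h at up to 100 uM (8 points, half-log steps, 0.5% DMSO), duplicate wells.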

[8] = read-out: Broad substrate specificity ATP-binding cassette transporter ABCG2 (Homo sapiens) (UniProt Q9UNQ0); experiment: LTEA_HepaRG_ABCG2: Life Technologies and Expression Analysis (LTEA) Assay for ABC Transporter (ABCG2) using HepaRG (AID 2283465); settings: mRNA level, 48 h; actives raise or lower the signal
Outline: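 Differentiated HepaRG cells in serum-free induction medium were exposed for 48 h, in duplicate, to eight half-log concentrations up to 100 uM in 0.5% DMSO. ABCG2 mRNA was measured by TaqMan qRT-PCR, normalized to ACTB, GAPDH and POLR2A, and fitted bidirectionally versus DMSO.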

[9] = read-out: ATP-citrate lyase (ACLY), ACLY (gene 47); experiment: LTEA_HepaRG_ACLY: Life Technologies and Expression Analysis (LTEA) Assay for ATP-citrate lyase (ACLY) using HepaRG (AID 2283466); settings: mRNA level, 48 h; actives raise or lower the signal
Outline: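 Differentiated human HepaRG cells in serum-free induction medium exposed 48 h, in duplicate, to eight half-log concentrations from 100 uM top in 0.5% DMSO; ACLY mRNA measured by qRT-PCR, normalized to ACTB, GAPDH, POLR2A, fitted bidirectionally versus DMSO.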

[10] = read-out: Peroxisomal acyl-coenzyme A oxidase 1 (ACOX1) gene, ACOX1 (gene 51); experiment: LTEA_HepaRG_ACOX1: Life Technologies and Expression Analysis (LTEA) Assay for Peroxisomal acyl-coenzyme A oxidase 1 (ACOX1) gene using HepaRG (AID 2283467); settings: mRNA level, 48 h; actives raise or lower the signal
Outline: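 Differentiated human HepaRG cells were exposed in duplicate for 48 h in serum-free induction medium to eight half-log concentrations up to 100 uM in 0.5% DMSO. ACOX1 mRNA was then quantified by TaqMan qRT-PCR, normalized to ACTB, GAPDH and POLR2A.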

[11] = read-out: Bcl-2 (BAX) gene, BAX (gene 581); experiment: LTEA_HepaRG_BAX: Life Technologies and Expression Analysis (LTEA) Assay for Bcl-2 (BAX) gene using HepaRG (AID 2283470); settings: mRNA level, 48 h; actives raise or lower the signal
Outline: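 Differentiated human HepaRG cells, plated 48 h then switched to serum-free induction medium, were exposed 48 h to 8 half-log concentrations up to 100 uM in 0.5% DMSO; BAX mRNA measured by qRT-PCR, normalized to ACTB, GAPDH, POLR2A.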

[12] = read-out: adenosine kinase (ADK) gene, ADK (gene 132); experiment: LTEA_HepaRG_ADK: Life Technologies and Expression Analysis (LTEA) Assay for adenosine kinase (ADK) gene using HepaRG (AID 2283471); settings: mRNA level, 48 h; actives raise or lower the signal
Outline: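 Following 48 h exposure of HepaRG cells in 0.5% DMSO (top concentration 100 uM, duplicate wells), ADK mRNA induction or suppression was measured by qRT-PCR, normalised to ACTB/GAPDH/POLR2A, and fitted bidirectionally relative to vehicle.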

[13] = read-out: Alpha-fetoprotein (AFP) gene, AFP (gene 174); experiment: LTEA_HepaRG_AFP: Life Technologies and Expression Analysis (LTEA) Assay for Alpha-fetoprotein (AFP) gene using HepaRG (AID 2283472); settings: mRNA level, 48 h; actives raise or lower the signal
Outline: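 Human HepaRG cells plated 48 h, then switched to serum-free induction medium and exposed in duplicate for 48 h to 8-point half-log series from 100 uM in 0.5% DMSO. AFP mRNA by qRT-PCR, normalized to ACTB, GAPDH, POLR2A; bidirectional fit versus DMSO.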

BCL2L11 (gene 10018) = experiment: LTEA_HepaRG_BCL2L11: Life Technologies and Expression Analysis (LTEA) Assay for Bcl-2 (BCL2L11) gene using HepaRG (AID 2283473); settings: mRNA level, 48 h; actives raise or lower the signal
Outline: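 BCL2L11 transcript levels are measured by Fluidigm qRT-PCR, normalized to three housekeeping genes. HepaRG cultures were plated 48 h, then treated 48 h with test chemical (top 100 uM, half-log, 0.5% DMSO vehicle); curves were fitted bidirectionally against DMSO.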

[14] = read-out: Apolipoprotein A-V (APOA5) gene, APOA5 (gene 116519); experiment: LTEA_HepaRG_APOA5: Life Technologies and Expression Analysis (LTEA) Assay for Apolipoprotein A-V (APOA5) gene using HepaRG (AID 2283474); settings: mRNA level, 48 h; actives raise or lower the signal
Outline: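 APOA5 transcript levels were quantified by qRT-PCR, normalized to three housekeeping genes, after 48 h chemical treatment of HepaRG cells (8 points, 100 uM maximum, half-log steps, 0.5% DMSO). Curves fitted in both directions against vehicle.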

[15] = read-out: Apoptosis regulator Bcl-2 (Homo sapiens) (UniProt P10415); experiment: LTEA_HepaRG_BCL2: Life Technologies and Expression Analysis (LTEA) Assay for Bcl-2 gene using HepaRG (AID 2283475); settings: mRNA level, 48 h; actives raise or lower the signal
Outline: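 Differentiated HepaRG cells in serum-free induction medium were exposed for 48 h to eight half-log concentrations up to 100 uM in 0.5% DMSO, in duplicate. BCL2 mRNA was quantified by TaqMan qRT-PCR normalised to ACTB, GAPDH and POLR2A, with bidirectional fitting versus DMSO.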

[16] = read-out: Bcl-2 (BID) gene, BID (gene 637); experiment: LTEA_HepaRG_BID: Life Technologies and Expression Analysis (LTEA) Assay for Bcl-2 (BID) gene using HepaRG (AID 2283476); settings: mRNA level, 48 h; actives raise or lower the signal
Outline: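 Differentiated HepaRG cells in serum-free induction medium were exposed in duplicate for 48 h to eight half-log concentrations up to 100 uM in 0.5% DMSO. BID mRNA was quantified by qRT-PCR, normalized to ACTB, GAPDH and POLR2A.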

Caspase-3 (Homo sapiens) = Caspase-3 (Homo sapiens) (UniProt P42574); experiment: LTEA_HepaRG_CASP3: Life Technologies and Expression Analysis (LTEA) Assay for cysteine-aspartic acid protease (CASP3) using HepaRG (AID 2283477); settings: mRNA level, 48 h; actives raise or lower the signal
Outline: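 Expression of CASP3 was quantified by TaqMan qRT-PCR against three housekeeping genes (ACTB, GAPDH, POLR2A), bidirectionally versus 0.5% DMSO. HepaRG cultures received compounds in duplicate, top 100 uM with half-log steps, for 48 h in serum-free induction medium.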

[17] = read-out: Cytochrome P450 (CYP24A1), CYP24A1 (gene 1591); experiment: LTEA_HepaRG_CYP24A1: Life Technologies and Expression Analysis (LTEA) Assay for Cytochrome P450 (CYP24A1) using HepaRG (AID 2283478); settings: mRNA level, 48 h; actives raise or lower the signal
Outline: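 mRNA of CYP24A1 quantified by TaqMan qRT-PCR (ACTB/GAPDH/POLR2A normalization) after 48 h chemical exposure of HepaRG cells, top concentration 100 uM, half-log steps, 0.5% DMSO vehicle, duplicates. Curves fitted bidirectionally against DMSO baseline.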

[18] = CEETOX_H295R_TESTO: CeeTox H295R High-throughput Steroidogenesis Assay for Testosterone (TESTO) (AID 2283457); settings: actives raise or lower the signal;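 for AC50: cells exposed to chemicals for 48 h before medium collection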
Outline: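 Testosterone secreted into the medium over 48 h by H295R cells (maximum passage 10) was quantified by LC-MS/MS after MTBE extraction. Fitted in both directions against DMSO, with concentrations diluted until MTT viability was ≥70%.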

Measured: AC50

Caspase-3 (Homo sapiens), sequence (P42574 whole entry, looked up): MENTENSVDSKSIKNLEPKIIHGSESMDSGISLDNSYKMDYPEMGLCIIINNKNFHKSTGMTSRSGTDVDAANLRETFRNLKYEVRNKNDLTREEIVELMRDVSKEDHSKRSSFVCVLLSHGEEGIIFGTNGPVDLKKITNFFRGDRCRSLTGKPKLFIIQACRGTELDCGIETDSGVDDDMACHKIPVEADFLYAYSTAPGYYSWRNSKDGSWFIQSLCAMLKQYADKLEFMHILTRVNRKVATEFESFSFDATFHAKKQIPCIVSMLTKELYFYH
Apoptosis regulator Bcl-2 (Homo sapiens), sequence (P10415 whole entry, looked up): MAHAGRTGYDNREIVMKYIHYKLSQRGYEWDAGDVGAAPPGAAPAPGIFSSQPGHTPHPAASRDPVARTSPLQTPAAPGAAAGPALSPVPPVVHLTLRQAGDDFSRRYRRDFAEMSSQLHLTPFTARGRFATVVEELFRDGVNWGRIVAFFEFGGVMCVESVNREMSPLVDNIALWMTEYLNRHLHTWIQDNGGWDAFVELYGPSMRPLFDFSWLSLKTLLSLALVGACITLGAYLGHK
Broad substrate specificity ATP-binding cassette transporter ABCG2 (Homo sapiens), sequence (Q9UNQ0 whole entry, looked up): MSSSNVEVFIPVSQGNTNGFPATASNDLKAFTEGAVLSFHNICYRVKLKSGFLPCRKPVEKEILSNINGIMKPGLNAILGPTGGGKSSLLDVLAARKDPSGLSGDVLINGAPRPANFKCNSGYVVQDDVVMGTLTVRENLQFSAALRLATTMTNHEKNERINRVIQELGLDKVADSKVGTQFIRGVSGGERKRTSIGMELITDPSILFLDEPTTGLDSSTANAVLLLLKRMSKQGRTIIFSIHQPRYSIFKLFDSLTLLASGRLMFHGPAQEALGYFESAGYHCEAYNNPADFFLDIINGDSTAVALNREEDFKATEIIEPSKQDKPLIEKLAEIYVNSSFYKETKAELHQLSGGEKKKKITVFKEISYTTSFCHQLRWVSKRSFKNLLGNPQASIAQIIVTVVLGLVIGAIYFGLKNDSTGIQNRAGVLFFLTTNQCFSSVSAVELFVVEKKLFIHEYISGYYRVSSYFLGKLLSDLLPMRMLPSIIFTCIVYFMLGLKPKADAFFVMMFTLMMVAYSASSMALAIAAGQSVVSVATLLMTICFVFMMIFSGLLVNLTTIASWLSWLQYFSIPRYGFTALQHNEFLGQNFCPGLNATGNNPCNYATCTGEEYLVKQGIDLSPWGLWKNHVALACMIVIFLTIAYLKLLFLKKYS

O=C1NS(=O)(=O)c2ccccc21
not listed: [18]
inactive: all other assays above

Cc1cccc2c1ccc1ccccc12
inactive: [18]

CCC(C)c1ccccc1O (stereo not given)
not listed: [9] | [18]
inactive: all other assays above

CC(C)(c1ccc(Oc2ccc(N)cc2)cc1)c1ccc(Oc2ccc(N)cc2)cc1
active: [18] 0.334 µM

O=C(NCc1ncc(C(F)(F)F)cc1Cl)c1c(Cl)cccc1Cl
inactive: [18]

CCCCCCCCCCCCOS(=O)(=O)O
active: [3] 77.2 µM | [7] 86.2 µM | [11] 50 µM | [13] 77.7 µM | [15] 86.9 µM
not listed: [6] | [18]
inactive: all other assays above

CC(=O)Nc1ccc(O)cc1
not listed: [18]
inactive: all other assays above

CCCCc1oc2ccccc2c1C(=O)c1cc(I)c(OCCN(CC)CC)c(I)c1
inactive: [2] | [3] | [10] | [12] | BCL2L11 (gene 10018) | [16] | Caspase-3 (Homo sapiens)
active: [1] 62.4 µM | [4] 59.6 µM | [5] 22.4 µM | [6] 52.1 µM | [7] 68.8 µM | [8] 61 µM | [9] 59.4 µM | [11] 65.2 µM | [13] 11.9 µM | [14] 61.6 µM | [15] 59.5 µM

O=C(c1ccccc1)c1ccccc1
not listed: [17] | [18]
inactive: all other assays above

CCCCCCCCCCCCCCC
not listed: [18]
inactive: all other assays above

CCCCC(CC)C(=O)O (stereo not given)
not listed: [2] | [18]
inactive: all other assays above
